RGS16-Gao HTS: modulates binding between human RGS16 and Galphao; binding response (% of control), % at 10 µM; 220,000 tested, 0.38% active; bead-based flow cytometry RGS16-Galphao binding, fluorescence; actives lie on both sides; O15492+P09471;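 further: Galphao activated by GDP with aluminum fluoride before binding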
Avidin fluor: avidin bead compound fluorescence profile | Avidin beads, compound fluorescence 488/530 nm, flow cytometry; hits give high values | fluorescence (KMESF) at 10 µM | 220,000 tested, 0.38% active; in the data active means fluorescence above about 47
GSH bead fluor: compound fluoresces at 488/530 nm on GSH beads | fluorescence (KMESF) at 10 µM | 190,000 tested, 0.25% active | AID 1776 | GSH beads flow cytometry, compound fluorescence 488/530 nm; hits give high values; in the data active means fluorescence above about 89;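 further: glutathione beads carrying GST-tagged Bcl family fusion proteins plus one bare bead set; values are compound well signal with DMSO vehicle wells as background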
RGS4-Gao reg: human RGS4-Galphao interaction regulation; P09471; binding response (% of control), % at 10 µM; Multiplexed bead flow cytometry, RGS4-Galphao binding; actives lie on both sides; 220,000 tested, 0.33% active; in the data active means binding response below about 49% or above about 150%; inactive means in between;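 further: fluorescent Galphao activated with aluminum fluoride binding bead-coupled RGS4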
Target sequence (P09471 whole entry, looked up): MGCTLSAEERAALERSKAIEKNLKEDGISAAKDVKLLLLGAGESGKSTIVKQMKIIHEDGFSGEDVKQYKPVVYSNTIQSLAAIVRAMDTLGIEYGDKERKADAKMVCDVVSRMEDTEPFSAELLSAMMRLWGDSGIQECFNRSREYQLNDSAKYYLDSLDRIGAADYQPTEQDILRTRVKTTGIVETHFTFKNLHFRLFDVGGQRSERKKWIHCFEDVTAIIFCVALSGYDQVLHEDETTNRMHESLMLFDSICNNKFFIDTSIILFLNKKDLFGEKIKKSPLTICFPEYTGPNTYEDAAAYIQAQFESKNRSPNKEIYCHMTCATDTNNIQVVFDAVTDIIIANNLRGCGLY
RGS7-Gao: modulates binding of RGS7 to human Galphao; P09471; Multiplexed bead flow cytometry; actives lie on both sides; binding response (% of control), % at 10 µM; 220,000 tested, 0.35% active; AID 1439; in the data active means binding response below about 49% or above about 150%; inconclusive means no clear call, values can overlap the other calls; inactive means in between;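 further: fluorescent Galphao held in activated GDP-AlF4 state binding bead-coupled RGS7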
RGS8-Gao: regulators of human RGS8-Galphao interaction. P09471. multiplexed bead flow cytometry, RGS8-Galphao binding; actives lie on both sides. response (percent of control binding), % at 10 µM. 220,000 tested, 0.34% active. AID 1423; in the data active means response below about 60% or above about 140%; inactive means in between;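 further: Galphao activated as the GDP aluminium fluoride complex binding bead-coupled RGS8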
RGS-Gao: RGS4-Galphao interaction regulator (human); shares compounds with RGS16-Gao HTS; multiplexed bead flow cytometry, RGS–Galpha-o binding; RGS4–Galpha-o binding response, % at 10 µM; 1,600 tested, 99% active; AID 1504;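 further: fluorescently labeled Galpha-o bound to GDP with aluminium fluoride binding biotinylated RGS beads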
Biotin-avidin: counter-screen: compounds disrupting biotin binding to avidin beads; 1,700 tested, under 10 active; inhibition, % at 10 µM; shares compounds with RGS16-Gao HTS; streptavidin beads, fluorescein-biotin binding, flow cytometry;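 active means inhibition above 50%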;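 further: median green fluorescence of gated singlet beads compared with DMSO control wells; 0% = DMSO wells and 100% = complete loss of bead fluorescence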
RGS8-Gao single: confirmation of regulators of human RGS8-Galphao interaction; 1,700 tested, 3% active; shares compounds with RGS16-Gao HTS; bead-based flow cytometry RGS8-Galphao binding, fluorescence; actives lie on both sides; binding response (% of control), % at 10 µM; in the data active means binding response below about 72% or above about 130%; inactive means in between;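 further: Galphao activated as GDP AlF4 complex before binding bead RGS8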
RGS7-Gao single: RGS7-Galphao interaction regulation, single point confirmation; shares compounds with RGS16-Gao HTS; response (percent of control binding), % at 10 µM; 1,700 tested, 7.8% active; AID 1837; bead-based flow cytometry RGS7-Galphao binding; actives lie on both sides; in the data active means response below about 75% or above about 130%; inactive means in between;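 further: fluorescent Galphao activated with GDP and aluminum fluoride binding bead-coupled RGS7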
RGS16-Gao conf: RGS16-Galphao interaction regulation, single point confirmation; shares compounds with RGS16-Gao HTS; bead-based flow cytometry, RGS16-Galphao binding; actives lie on both sides; response (% of control binding), % at 10 µM; 1,700 tested, 4% active; AID 1838; in the data active means response below about 74% or above about 130%; inactive means in between;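 further: Galphao activated as the GDP aluminium fluoride complex binding bead-coupled RGS16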
RGS4-Gao single: confirmation of regulators of human RGS4-Galphao interaction. shares compounds with RGS16-Gao HTS. RGS4-Galphao binding, multiplexed bead flow cytometry; actives lie on both sides. binding response (% of control), % at 10 µM. 1,700 tested, 4% active; in the data active means binding response below about 74% or above about 130%; inactive means in between
RGS19-Gao conf: RGS19-Galphao interaction regulation, single point confirmation; shares compounds with RGS16-Gao HTS; bead-based flow cytometry RGS19-Galphao binding; actives lie on both sides; response (percent of control binding), % at 10 µM; 1,700 tested, 5% active; in the data active means response below about 50% or above about 160%; inactive means in between;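 further: 100% = no compound control and 0% = blank background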
Target sequence (P09471 whole entry, looked up): as above
Target sequence (P49795 whole entry, looked up): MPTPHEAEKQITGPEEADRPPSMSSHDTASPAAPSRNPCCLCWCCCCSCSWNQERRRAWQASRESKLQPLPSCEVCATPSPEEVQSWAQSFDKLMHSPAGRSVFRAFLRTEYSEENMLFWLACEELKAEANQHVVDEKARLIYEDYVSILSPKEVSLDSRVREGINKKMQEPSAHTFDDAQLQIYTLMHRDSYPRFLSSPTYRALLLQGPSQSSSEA
Numbers without * were called inactive; i = inactive; u = inconclusive; x = no result shown; [ ] = another dose, or the depositor's remark. Rows were chosen to be rich in hits. Some 1.2% of all compounds tested hit in one or more screens of this group. Unless noted, how the calls were made is not given here.

SMILES	RGS16-Gao HTS	Avidin fluor	GSH bead fluor	RGS4-Gao reg	RGS7-Gao	RGS8-Gao	RGS-Gao	Biotin-avidin	RGS8-Gao single	RGS7-Gao single	RGS16-Gao conf	RGS4-Gao single	RGS19-Gao conf
CCOC(=O)C1=C(C)NC(C)=C(C(=O)OCCNC(=O)c2cccnc2)C1c1cccc([N+](=O)[O-])c1 (configuration not stated)	213.2*[activator]	3	6	108.3	110.7	123.9	108.3*	-1.6	85.3	70.3*	77.6	80.8	103.8
O=c1[nH][nH]c(=S)n1-c1ccccc1C(F)(F)F	92.9	8	x	90.6	u	96.5	x	x	x	x	x	x	x
CCCOc1cccc(NC(=O)OC2CCN(C)CC2)c1	107.2	5	7	103.6	101.7	103.7	x	x	x	x	x	x	x
CN(C(=O)Cc1c(C(=O)O)n(C)c2ccccc12)c1ccc(F)cc1	105.9	9	15	101.1	97.2	100.0	x	x	x	x	x	x	x
COc1ccc(/C=C/C(=O)N2CCN(c3ccccn3)CC2)c2ccccc12	108.4	21	10	100.4	101.4	104.4	x	x	x	x	x	x	x
O=C(CSc1nnc(Cc2ccccc2)o1)N1CCCc2ccccc21	x	x	43	92.9	98.0	99.0	x	-1.1	100.4	104.9	101.1	101.5	83.1
CC1Cc2ccccc2N1C(=S)NC(=O)C1(C)CC1(Cl)Cl (configuration not stated)	7.2*	4	15	8.4*	13.3*	30.8*	x	-0.1	98.8	99.3	100.5	101.2	98.5
O=C(COc1ccc(-n2ccnc2)cc1)Nc1cccc(Cl)c1	94.3	9	25	93.1	u	95.2	x	x	x	x	x	x	x
CC[C@H](CO)NCCN[C@H](CC)CO	92.7	12	22	97.7	100.1	96.3	x	x	x	x	x	x	x
Cc1ccc(-n2c(Cn3c(C)nc4ccccc43)n[nH]c2=S)cc1	-1.4*	1	6	85.7	84.1	64.7	85.7*	-0.5	95.7	101.5	90.4	99.4	100.6
CCN(C(=O)c1ccc(NC(C)=O)cc1)c1ccccc1	-19.8*	10	15	77.7	88.0	71.0	77.7*	0.8	97.9	97.1	97.0	98.6	99.8
O=C(O)C1C2C=CC(C2)C1C(=O)N1CCOCC1 (configuration not stated)	105.2	15	32	103.5	104.3	107.2	x	x	x	x	x	x	x
CC(=O)c1cc(C#N)c(SCC(=O)OC(C)C)nc1C	101.2	9	17	99.3	96.7	103.3	x	x	x	x	x	x	x
Cc1ccc(S(=O)(=O)N(C)C)cc1NC(=O)c1c(-c2c(F)cccc2Cl)noc1C	102.7	6	x	100.2	u	101.4	x	x	x	x	x	x	x
O=C(NCC1OCCc2ccccc21)c1ccc(NC(=O)c2ccc(Cl)cc2Cl)cc1 (configuration not stated)	445.0*[activator]	190*	17	315.5*[activator]	329.1*[activator]	142.9*[activator]	x	4.0	98.0	95.2	90.3	94.0	73.4
COc1cc2c3c(c1OC)C1(C=CC(=O)C=C1)CC3N(C(=O)c1ccccc1)CC2 (configuration not stated)	103.0	120*	12	104.6	155.7*[activator]	96.6	104.6*	x	x	x	x	x	x
NC(=O)c1oc2ccccc2c1NC(=O)c1ccco1	101.7	21	13	101.2	98.3	100.5	x	x	x	x	x	x	x
Cc1ccc(NC(=O)CSc2nc(C)c(Cc3ccccc3)c(=O)[nH]2)cc1	14.6*	1	16	29.2*	21.6*	17.4*	x	0.2	98.8	101.7	101.5	102.2	103.6
CCCCCCC(=O)c1c(C)[nH]c(C(=O)OCC)c1C	x	11	32	120.1	120.7	x	x	2.5	99.1	98.7	101.8	99.7	78.6
CCOC(=O)CN1C(c2ccc(O)cc2)Nc2ccc(Br)cc2C1c1ccccc1 (configuration not stated)	14.4*	2	5	84.6	95.5	61.6	84.6*	0.3	100.8	94.8	96.0	96.8	128.9
Clc1ccc(/C(Cc2nc3ccccc3[nH]2)=N\Nc2ccccc2)cc1	105.6	6	20	97.9	98.9	101.1	x	x	x	x	x	x	x
COC(=O)C1=C(C)N=c2s/c(=C3\C(=O)Nc4ccccc43)c(=O)n2C1c1ccccc1 (configuration not stated)	178.8*[activator]	5	20	118.4	113.8	120.5	118.4*	-0.5	102.3	102.5	103.6	100.4	94.3
CC1(C)CC(=O)C2=C(C1)N(c1ccc(F)cc1)C(N)=C(C#N)C2c1cccs1 (configuration not stated)	106.2	4	19	107.3	106.6	106.0	x	x	x	x	x	x	x
S=c1[nH]nc(-c2ccccc2)n1/N=C/C=C/c1ccco1	-0.4*	4	11	89.8	87.6	79.2	89.8*	1.1	93.2	115.8	96.3	102.6	71.0
CC(C)CC(=O)OC1C(N2CCOCC2)c2c(ccc(/C=C/C(=O)N3CCOCC3)c2O)OC1(C)C (configuration not stated)	4.2	12	9	89.6	91.7	81.7	x	x	x	x	x	x	x
O=C(Nc1ccc2c(c1)OCO2)N1CCN(c2cccc(C(F)(F)F)c2)CC1	-242.7	0	32	46.5*	68.2	72.4	x	-1.2	97.7	95.6	96.5	98.5	104.5
O=C(NCc1cccnc1)c1ccccc1Br	101.6	14	22	101.6	101.0	99.3	x	x	x	x	x	x	x
CCCCCCOc1ccc(N2C(=O)CC(N3CCN(CCN=CC4C(=O)CC(C)(C)CC4=O)CC3)C2=O)cc1 (configuration not stated)	102.5	85*	14	121.5	157.8*[activator]	97.4	121.5*	-1.6	98.8	96.9	98.3	98.5	93.6
C=CCN=C(NC#N)SCC(=O)NC(C)(C)C	i	5	13	-27.7*	45.5*	61.1	x	0.9	101.8	100.0	105.9	98.2	104.7
COc1ccc(NC(=S)NCc2cccn2C)cc1	97.5	9	22	98.9	94.1	98.9	x	x	x	x	x	x	x
